PubChem BioAssay (NCI)
The panel holds about 79,000 compounds, 15% with a hit somewhere; the sample as a whole holds those more often. The source made the active and inactive calls. No stated cut-off is given here; in the data, active means growth inhibition above about 70%; inactive means the rest.

Assays:
[1] = NCI Yeast Anticancer Drug Screen. Data for the mec2-1 strain (AID 157); settings: S. cerevisiae mec2-1 strain, active compounds read high
Summary of the method: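 Each compound was tested on mec2-1 yeast, a strain altered in DNA damage repair or cell cycle control. Growth inhibition is reported relative to vehicle.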

[2] = NCI Yeast Anticancer Drug Screen. Data for the rad14 strain (AID 159);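 further: 0% = growth of vehicle-treated control cultures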; settings: S. cerevisiae rad14 strain growth inhibition, active compounds read high
Summary of the method: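 Vehicle-treated cultures served as the baseline for growth inhibition of a DNA repair-mutant yeast strain exposed to each compound.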

[3] = NCI Yeast Anticancer Drug Screen. Data for the sgs1 mgt1 strain (AID 161);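 further: 0% = growth of cultures given vehicle only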; settings: S. cerevisiae sgs1 mgt1 strain, active compounds read high
Summary of the method: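 Inhibition of yeast growth, normalised to vehicle-treated controls, is reported for a strain bearing genetic alterations in DNA damage repair.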

[4] = NCI Yeast Anticancer Drug Screen. Data for the CLN2oe strain (AID 163);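 further: 0% = growth of vehicle-only control cultures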; settings: S. cerevisiae CLN2oe strain, active compounds read high
Summary of the method: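 First, the altered yeast strain was treated with each compound; second, its growth was measured; finally, inhibition was derived by comparison with vehicle controls.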

[5] = NCI Yeast Anticancer Drug Screen. Data for the cln2 rad14 strain (AID 165);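 further: 0% = growth equal to vehicle treated cultures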; settings: S. cerevisiae cln2 rad14 strain, active compounds read high
Summary of the method: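 Test compounds were added to cln2 rad14 yeast cultures; inhibition of growth was then determined by comparison with vehicle treatment.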

[6] = NCI Yeast Anticancer Drug Screen. Data for the bub3 strain (AID 167); settings: S. cerevisiae bub3 mutant strain, active compounds read high
Summary of the method: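 Inhibition values come from growth of compound-treated mutant yeast normalised to vehicle-treated controls.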

[7] = NCI Yeast Anticancer Drug Screen. Data for the wt2 strain (AID 169);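 further: 0% = growth of vehicle-treated yeast cultures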; settings: S. cerevisiae wt2 strain growth inhibition, active compounds read high
Summary of the method: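 The panel's yeast strains carry defined changes in DNA repair or cell cycle genes. Each strain is grown with compound, and growth loss is scored relative to vehicle.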

[8] = NCI Yeast Anticancer Drug Screen. Data for the mlh1 strain (AID 171);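 further: 0% = growth of vehicle-treated control cultures of the same strain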; settings: S. cerevisiae mlh1 strain growth inhibition, active compounds read high
Summary of the method: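 Inhibition values reflect reduced yeast growth in the presence of compound, referenced to vehicle controls, using a strain chosen for its alteration in DNA repair or cell cycle control.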

[9] = NCI Yeast Anticancer Drug Screen. Data for the sgs1 strain (AID 173);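 further: 0% = growth of vehicle-only control cultures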; settings: S. cerevisiae sgs1 mutant, active compounds read high
Summary of the method: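 Vehicle-treated cultures served as reference for growth inhibition of a yeast strain altered in DNA damage repair or cell cycle control after compound exposure.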

[10] = NCI Yeast Anticancer Drug Screen. Data for the mlh1 rad18 strain (AID 175); settings: S. cerevisiae mlh1 rad18 strain growth inhibition, active compounds read high
Summary of the method: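 Inhibition values reflect reduced growth of mutant yeast versus vehicle-treated controls following compound exposure; the mutations affect DNA damage repair.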

[11] = NCI Yeast Anticancer Drug Screen. Data for the rad18 strain (AID 177); settings: S. cerevisiae rad18 mutant growth inhibition, active compounds read high
Summary of the method: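 Steps: expose repair-mutant yeast to compound; measure growth; express as inhibition relative to vehicle control.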

[12] = NCI Yeast Anticancer Drug Screen. Data for the rad52 strain (AID 147);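 further: 0% = growth of vehicle-treated control cultures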; settings: S. cerevisiae rad52 mutant growth inhibition, active compounds read high
Summary of the method: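 Inhibition of yeast growth, referenced to vehicle controls, was the measured output for a strain with defective DNA damage repair.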

[13] = NCI Yeast Anticancer Drug Screen. Data for the wt1 strain (AID 149);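 further: 0% = growth of vehicle-treated wt1 cultures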; settings: S. cerevisiae wt1 strain (SPY 50644) growth inhibition, active compounds read high
Summary of the method: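 Vehicle-normalised growth inhibition; strain wt1; compound exposure.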

[14] = NCI Yeast Anticancer Drug Screen. Data for the rad50EPP+ strain (AID 151);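 further: 0% = growth of vehicle-treated control cultures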; settings: S. cerevisiae rad50 mutant strain, active compounds read high
Summary of the method: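 Genetically defined yeast (rad50EPP+, DNA damage repair alteration) is grown with compound, and inhibition of growth is expressed relative to vehicle-treated controls.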

[15] = NCI Yeast Anticancer Drug Screen. Data for the mgt1 strain (AID 153); settings: S. cerevisiae mgt1 mutant growth inhibition, active compounds read high
Summary of the method: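 In the mgt1 strain, test compounds were added and growth inhibition was determined relative to vehicle-treated controls.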

[16] = NCI Yeast Anticancer Drug Screen. Data for the rad50 strain (AID 155);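 further: 0% = growth of vehicle-only cultures of the same strain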; settings: S. cerevisiae rad50 strain growth inhibition, active compounds read high
Summary of the method: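 A DNA repair-deficient yeast mutant serves as the test organism; compound-induced growth inhibition is calculated against vehicle-treated cells.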

[17] = at 5.0 µM (retest, dose inferred, filed as 0.5)
[18] = at 50.0 µM (retest, dose inferred, filed as 5.0)

Measured: growth inhibition

COc1ccc(-c2cc(-c3cc(C)cc(Cl)c3O)nc3[nH]c(=S)[nH]c(=S)c23)cc1
inactive: [1]; [17] 2% | [1]; at 11.0 µM -2% | [1]; at 33.0 µM 2% | [1]; [18] 62% | [1]; at 100.0 µM 57% | [2]; at 1.2 µM 1% | [2]; at 3.7 µM 4% | [2]; at 11.0 µM 9% | [2]; at 33.0 µM 17% | [3]; [17] -13% | [3]; [18] 68% | [4]; at 1.2 µM -2% | [4]; at 3.7 µM -2% | [4]; at 11.0 µM -3% | [4]; at 33.0 µM -5% | [5]; [17] 44% | [5]; at 50.0 µM 65.5% | [6]; at 1.2 µM 2% | [6]; at 3.7 µM 4% | [6]; [17] -20% | [6]; at 11.0 µM 0% | [6]; at 33.0 µM 1% | [6]; [18] 63% | [6]; at 100.0 µM 58% | [7]; at 1.2 µM 0% | [7]; at 3.7 µM -4% | [7]; at 11.0 µM -4% | [7]; at 33.0 µM 6% | [8]; at 1.2 µM -1% | [8]; at 3.7 µM -2% | [8]; at 11.0 µM 0% | [8]; at 33.0 µM 10% | [9]; at 1.2 µM 1% | [9]; at 3.7 µM -2% | [9]; at 11.0 µM -1% | [9]; at 33.0 µM 16% | [10]; [17] -31% | [11]; at 1.2 µM 0% | [11]; at 3.7 µM -2% | [11]; at 11.0 µM -16% | [11]; at 33.0 µM 8% | [11]; at 100.0 µM 61%
active: [1]; at 50.0 µM 82.6% | [2]; at 100.0 µM 89% | [3]; at 50.0 µM 84.8% | [4]; at 100.0 µM 87% | [5]; [18] 76% | [6]; at 50.0 µM 70.5% | [7]; at 100.0 µM 87% | [8]; at 100.0 µM 87% | [9]; at 100.0 µM 93% | [10]; [18] 86% | [10]; at 50.0 µM 87.1%

c1ccc2c(c1)N=C1CCCC3CCCC123 (centres undefined)
active: [12]; at 100.0 µM 98% | [13]; at 100.0 µM 97% | [15]; at 100.0 µM 98% | [16]; at 50.0 µM 91% | [16]; at 100.0 µM 98% | [1]; at 50.0 µM 89.6% | [1]; at 100.0 µM 99% | [2]; at 100.0 µM 97% | [3]; at 50.0 µM 83.7% | [4]; at 100.0 µM 98% | [6]; at 50.0 µM 91.4% | [6]; at 100.0 µM 98% | [7]; at 100.0 µM 98% | [8]; at 100.0 µM 97% | [9]; at 100.0 µM 99% | [10]; at 50.0 µM 90.8% | [11]; at 100.0 µM 98%
inactive: [12]; at 1.2 µM 3% | [12]; at 3.7 µM 4% | [12]; at 11.0 µM 11% | [12]; at 33.0 µM 56% | [13]; at 1.2 µM -2% | [13]; at 3.7 µM 2% | [13]; at 11.0 µM 7% | [13]; at 33.0 µM -1% | [14]; at 1.2 µM -9% | [14]; at 3.7 µM -14% | [14]; at 11.0 µM -11% | [14]; at 33.0 µM 5% | [14]; at 100.0 µM 68% | [15]; at 1.2 µM 1% | [15]; at 3.7 µM 1% | [15]; at 11.0 µM 6% | [15]; at 33.0 µM 21% | [16]; at 1.2 µM -2% | [16]; at 3.7 µM 2% | [16]; [17] -161% | [16]; at 11.0 µM 11% | [16]; at 33.0 µM 32% | [16]; [18] 63% | [1]; at 1.2 µM -2% | [1]; at 3.7 µM 1% | [1]; [17] -46% | [1]; at 11.0 µM -15% | [1]; at 33.0 µM 25% | [1]; [18] 65% | [2]; at 1.2 µM -3% | [2]; at 3.7 µM -7% | [2]; at 11.0 µM 3% | [2]; at 33.0 µM 3% | [3]; [17] -57% | [3]; [18] 60% | [4]; at 1.2 µM -3% | [4]; at 3.7 µM -1% | [4]; at 11.0 µM 4% | [4]; at 33.0 µM 15% | [5]; [17] -67% | [5]; [18] -26% | [5]; at 50.0 µM 23.6% | [6]; at 1.2 µM -2% | [6]; at 3.7 µM 10% | [6]; [17] -50% | [6]; at 11.0 µM 22% | [6]; at 33.0 µM 61% | [6]; [18] 61% | [7]; at 1.2 µM 1% | [7]; at 3.7 µM 2% | [7]; at 11.0 µM 3% | [7]; at 33.0 µM -1% | [8]; at 1.2 µM 6% | [8]; at 3.7 µM 3% | [8]; at 11.0 µM 3% | [8]; at 33.0 µM 3% | [9]; at 1.2 µM -1% | [9]; at 3.7 µM 9% | [9]; at 11.0 µM 12% | [9]; at 33.0 µM 16% | [10]; [17] -133% | [10]; [18] 12% | [11]; at 1.2 µM -2% | [11]; at 3.7 µM -3% | [11]; at 11.0 µM 0% | [11]; at 33.0 µM -6%

CN(C)CCNCCCNc1c2ccccc2nc2cccc([N+](=O)[O-])c12
active: [12]; at 11.0 µM 80% | [12]; at 33.0 µM 89% | [12]; at 100.0 µM 94% | [14]; at 33.0 µM 90% | [14]; at 100.0 µM 95% | [16]; at 33.0 µM 88% | [16]; [18] 93% | [16]; at 50.0 µM 80.8% | [16]; at 100.0 µM 94% | [1]; at 33.0 µM 91% | [1]; [18] 98% | [1]; at 50.0 µM 78.7% | [1]; at 100.0 µM 95% | [2]; at 11.0 µM 92% | [2]; at 33.0 µM 97% | [2]; at 100.0 µM 97% | [3]; [17] 73% | [3]; [18] 95% | [3]; at 50.0 µM 79.7% | [4]; at 100.0 µM 81% | [5]; [17] 80% | [5]; [18] 97% | [5]; at 50.0 µM 97.5% | [6]; [18] 72% | [6]; at 100.0 µM 80% | [7]; at 100.0 µM 91% | [8]; at 100.0 µM 74% | [9]; at 11.0 µM 76% | [9]; at 33.0 µM 84% | [9]; at 100.0 µM 89% | [10]; [17] 73% | [10]; [18] 97% | [10]; at 50.0 µM 88.7% | [11]; at 1.2 µM 88% | [11]; at 3.7 µM 94% | [11]; at 11.0 µM 96% | [11]; at 33.0 µM 96% | [11]; at 100.0 µM 96%
inactive: [12]; at 1.2 µM 23% | [12]; at 3.7 µM 46% | [13]; at 1.2 µM -14% | [13]; at 3.7 µM 9% | [13]; at 11.0 µM 11% | [13]; at 33.0 µM 20% | [13]; at 100.0 µM 50% | [14]; at 1.2 µM 9% | [14]; at 3.7 µM 26% | [14]; at 11.0 µM 69% | [15]; at 1.2 µM 4% | [15]; at 3.7 µM 18% | [15]; at 11.0 µM 20% | [15]; at 33.0 µM 26% | [15]; at 100.0 µM 58% | [16]; at 1.2 µM 9% | [16]; at 3.7 µM 39% | [16]; [17] 17% | [16]; at 11.0 µM 61% | [1]; at 1.2 µM 22% | [1]; at 3.7 µM 18% | [1]; [17] 17% | [1]; at 11.0 µM 50% | [2]; at 1.2 µM -2% | [2]; at 3.7 µM 46% | [4]; at 1.2 µM -2% | [4]; at 3.7 µM -4% | [4]; at 11.0 µM 2% | [4]; at 33.0 µM 22% | [6]; at 1.2 µM -5% | [6]; at 3.7 µM -11% | [6]; [17] -12% | [6]; at 11.0 µM -11% | [6]; at 33.0 µM 6% | [6]; at 50.0 µM -3.8% | [7]; at 1.2 µM 0% | [7]; at 3.7 µM 1% | [7]; at 11.0 µM 11% | [7]; at 33.0 µM 33% | [8]; at 1.2 µM 5% | [8]; at 3.7 µM 18% | [8]; at 11.0 µM 25% | [8]; at 33.0 µM 46% | [9]; at 1.2 µM 31% | [9]; at 3.7 µM 58%
